Cdc42 wt: changes GTP binding to wildtype human Cdc42. AID 761. P60953. GST-Cdc42 beads, Bodipy-GTP binding, flow cytometry; actives lie on both sides. percent activity (GTP binding), % at 10 µM. actives 0.2% (n = 190,000);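 active means percent activity GTP binding at least 20 points away from the 100% baseline, either down as inhibitor or up as activator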;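 further: median bead fluorescence of bound Bodipy-FL-GTP at 100 nM; 0% = excess unlabeled GTP control and 100% = no compound control; below 100% means less GTP binding so inhibitor and above means activator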
Target sequence (P60953 whole entry, looked up): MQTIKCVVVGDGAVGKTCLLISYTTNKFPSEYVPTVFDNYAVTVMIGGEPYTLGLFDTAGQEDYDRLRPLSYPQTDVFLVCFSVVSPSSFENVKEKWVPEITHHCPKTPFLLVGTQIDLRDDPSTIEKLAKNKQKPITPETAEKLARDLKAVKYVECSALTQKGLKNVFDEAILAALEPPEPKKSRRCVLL
Rac1 wt GTP bind: human Rac1 wildtype GTP binding, inhibitors and activators; P63000; GST-Rac1 beads, fluorescent GTP binding, flow cytometry; actives lie on both sides; 0 = cold GTP competed, 100 = untreated; GTP binding activity (% of control), % at 10 µM; actives 0.27% (n = 190,000); AID 757;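 active means GTP binding activity at least 20 points away from the 100% control level, either lower or higher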
HRas wt GTP: human HRas wildtype GTP binding, change in either direction | P01112 | GTP binding activity, % at 10 µM | GST-Ras wt beads, Bodipy-FL-GTP binding, flow cytometry; actives lie on both sides | actives 0.14% (n = 190,000);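 active means GTP binding activity at least 20% away from the 100% baseline, either lowered as inhibitor or raised as activator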;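 further: 0% = unlabeled GTP competition control and 100% = no-compound control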
Target sequence (P01112 whole entry, looked up): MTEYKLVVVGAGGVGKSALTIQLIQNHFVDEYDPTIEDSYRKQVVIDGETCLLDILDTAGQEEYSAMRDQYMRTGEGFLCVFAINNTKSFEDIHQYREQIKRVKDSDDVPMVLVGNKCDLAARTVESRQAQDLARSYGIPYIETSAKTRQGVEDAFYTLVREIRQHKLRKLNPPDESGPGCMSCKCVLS
Rab7 wt GTP bind: dog Rab7 wildtype GTP binding, inhibitors and activators; AID 758; actives 0.055% (n = 190,000); GST-Rab7 beads, fluorescent GTP binding, flow cytometry; actives lie on both sides; untreated = 100%, excess cold GTP = 0%; GTP binding activity (percent of control), % at 10 µM;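 active means fluorescent GTP binding to Rab7 beads changed by at least 20 points from the 100% baseline, either direction, mostly lower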;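 further: median green fluorescence of bound Bodipy-FL-GTP per Rab7 bead population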
Rab2A wt mod: changes GTP binding to wildtype dog Rab2A, up or down. P61105. GST-Rab2 wt beads, Bodipy-GTP binding, flow cytometry. GTP binding activity, % at 10 µM. actives 0.19% (n = 190,000);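 active means GTP binding activity at least 20 points away from 100%, either lowered or raised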;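 further: 0% = beads with excess unlabeled GTP and 100% = no-compound control corrected for plate trend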
Rac1 mut GTP: alters GTP binding to activated mutant human Rac1; P63000; GST-Rac1 activated beads, fluorescent GTP binding, flow cytometry; actives lie on both sides; 100% means binding = to untreated wells; percent activity (GTP binding), % at 10 µM; actives 0.11% (n = 190,000); AID 764;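 active means GTP binding at least 20 percentage points away from the 100% baseline, in either direction, so actives lie on both sides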
Active calls of the source: *; [ ] = dose if it differs, or a comment. This is a sample that favours compounds with a hit; in the whole collection about 0.4% have one here.

SMILES	Cdc42 wt	Rac1 wt GTP bind	HRas wt GTP	Rab7 wt GTP bind	Rab2A wt mod	Rac1 mut GTP
Cc1cc(C)n2nc(SCCOc3ccc(F)cc3)nc2n1	68.0*	68.0*	73.0*	100.0	74.0*	82.0
Cc1cc(C)nc(Nc2nc(=O)c3ccccc3s2)n1	135.0*[activator]	165.0*[activator]	110.0	104.0	117.0	114.0
CNC(=S)N=Nc1c(O)[nH]c2ccccc12	80.0	69.0*	79.0*	85.0	72.0*	84.0
Cc1ccc(S(=O)(=O)Cc2ccc(C(=O)N3CCN(c4cc(C)ccc4C)CC3)o2)cc1	81.0	80.0	87.0	84.0	80.0	77.0*
CCOC(=O)Cn1nc(C)n(-c2ccc(C(C)(C)C)cc2)c1=O	103.0	104.0	102.0	104.0	102.0	99.0
O=c1c2ccccc2nc2c3ccccc3c(Cl)nn12	80.0	69.0*	81.0	86.0	78.0*	85.0
Cc1cccc(-n2nc(CC#N)c(C#N)c2N)c1	82.0	82.0	82.0	90.0	78.0*	91.0
CS(=O)(=O)Nc1ccc(Br)cc1C(=O)c1ccccc1	69.0*	103.0	99.0	102.0	97.0	99.0
CCN(CC)CCNC(=O)C(=O)NCC1OCCN1S(=O)(=O)c1ccc2c(c1)OCCO2 (configuration not stated)	91.0	95.0	91.0	95.0	91.0	96.0
Cc1cc(S(=O)(=O)n2ccnc2)c(Cl)cc1Cl	95.0	94.0	95.0	103.0	95.0	92.0
CCCCCn1c(SCCc2ccccc2)nc2c1c(=O)[nH]c(=O)n2C	101.0	106.0	102.0	104.0	102.0	100.0
COC(=O)c1ccc(COc2ccccc2/C=N/Nc2cccc(C(=O)O)c2)cc1	124.0*[activator]	141.0*[activator]	121.0*[activator]	126.0*[activator]	128.0*[activator]	128.0*[activator]
Cn1c(=O)c2c(ncn2CC(O)CNc2cccc(Cl)c2)n(C)c1=O (configuration not stated)	107.0	124.0*[activator]	106.0	107.0	107.0	104.0
NS(=O)(=O)c1ccc(-c2ccc(/C=C3\C(=O)Nc4cc(Cl)ccc43)o2)cc1	73.0*	68.0*	76.0*	94.0	76.0*	87.0
CC(SC(=S)N(C)Cc1cccs1)C(=O)O (configuration not stated)	168.0*[activator]	196.0*[activator]	140.0*[activator]	136.0*[activator]	140.0*[activator]	144.0*[activator]
O=c1cc(N2CCc3ccccc3C2)[nH]c(=O)n1-c1ccc(Cl)cc1	102.0	121.0*[activator]	102.0	101.0	104.0	103.0
CC(=O)OC(C(=O)NC1CCCCC1)c1ccc(Cl)c(Cl)c1 (configuration not stated)	35.0*	29.0*	35.0*	22.0*	33.0*	31.0*
CCn1c2ccccc2c2nc3cc(C(=O)O)ccc3nc21	83.0	77.0*	85.0	98.0	84.0	87.0
COc1ccc(CC(=O)Nc2ccc(S(=O)(=O)NC(C)C)cc2)cc1	30.0*	27.0*	33.0*	22.0*	29.0*	29.0*
N#C/C(=C\c1ccncc1)c1nc2ccccc2[nH]1	41.0*	31.0*	43.0*	26.0*	42.0*	35.0*
O=C(CCCCCNC(=O)c1ccccc1)N=Nc1c(O)[nH]c2c(Br)cc(Br)cc12	92.0	99.0	97.0	112.0	98.0	90.0
Cc1ccc(-n2c3nc(=O)[nH]c(=O)c-3cc3cc([N+](=O)[O-])ccc32)cc1	80.0	77.0*	82.0	87.0	82.0	80.0
CCS(=O)(=O)CCSC(=N)N	105.0	104.0	105.0	104.0	102.0	101.0
Cc1cccc(NC(=O)CSc2ccc(C(N)=O)cc2[N+](=O)[O-])c1C	100.0	103.0	102.0	102.0	100.0	100.0
CC1(C)OC(=O)C(=Cc2ccc(-c3ccc(S(N)(=O)=O)cc3)o2)C(=O)O1	92.0	88.0	88.0	98.0	92.0	85.0
SMILES	Cdc42 wt	Rac1 wt GTP bind	HRas wt GTP	Rab7 wt GTP bind	Rab2A wt mod	Rac1 mut GTP
CC/C(O)=C(/C#N)c1nnc2n1CCCCC2	103.0	104.0	101.0	102.0	102.0	100.0
Cc1nnc2ccc(-c3cccc(NC(=O)c4ccc(Cl)nc4)c3)nn12	91.0	86.0	91.0	95.0	91.0	91.0
COc1c(C)cc(Br)cc1C(=O)O	116.0	120.0*[activator]	111.0	102.0	112.0	101.0
Cc1ccc(NCC(=O)c2ccccc2)cc1Cl	93.0	91.0	78.0*	82.0	88.0	92.0
COc1ccc(NC(=O)c2sc(Cl)nc2-c2ccccc2)cc1	104.0	106.0	103.0	102.0	101.0	101.0
COc1ccc(N(C)C2=NS(=O)(=O)c3ccccc32)cc1	101.0	104.0	100.0	98.0	99.0	97.0
CCCC(CCC)C(=O)Oc1cc(C)[nH]c(=O)c1[N+](=O)[O-]	99.0	100.0	99.0	102.0	101.0	96.0
CCNC(=S)N=Nc1c(O)[nH]c2ccc([N+](=O)[O-])cc12	65.0*	58.0*	67.0*	83.0	65.0*	80.0
Cc1c(C(=O)Nc2ccc(F)cc2)c2ccccn2c1CCc1ccncc1	101.0	99.0	96.0	95.0	96.0	98.0
COc1cc(NC2c3ccccc3C(=O)N2c2ccc(C)cn2)cc(OC)c1OC (configuration not stated)	105.0	107.0	102.0	101.0	100.0	101.0
COc1cc(/C=C(\C#N)c2nc3ccc(C)cc3[nH]2)cc([N+](=O)[O-])c1O	78.0*	70.0*	83.0	84.0	77.0*	85.0
O=C(CSc1nnc(Nc2ccccc2)s1)Nc1cccc(S(=O)(=O)N2CCCCC2)c1	100.0	101.0	98.0	99.0	99.0	98.0
Cc1nn(Cc2ccccc2)c(C)c1NC(=O)CSc1nc2c(c(C(F)(F)F)n1)CCc1ccccc1-2	84.0	75.0*	85.0	92.0	83.0	88.0
CN1CCN(CCC(=O)N2c3ccccc3Sc3ccc(Cl)cc32)CC1	104.0	102.0	100.0	98.0	98.0	97.0
COc1ccc(CNC(=O)Cn2nnc(-c3ccc(NC(=O)C4CCCCC4)cc3)n2)cc1	98.0	99.0	98.0	97.0	99.0	99.0
CC1(C)C(=O)Nc2ccccc2N1C(=O)COc1cccnc1[N+](=O)[O-]	101.0	98.0	97.0	95.0	98.0	99.0
COc1ccc(/C=N/NC(=O)c2cccc([N+](=O)[O-])c2)cc1OC	95.0	99.0	98.0	109.0	99.0	94.0
CCOc1ccc(S(=O)(=O)Nc2ccc(O)c(Sc3ncn[nH]3)c2)cc1	98.0	101.0	99.0	99.0	99.0	97.0

Screening data: PubChem BioAssay, NMMLSC
